# Screens (PubChem)
# Compounds with a hit are over-represented: about 3.5% of the library has one in this group of screens.
# Pf apPOL inh = Pf-apPOL DNA polymerase inhibition; Recombinant Pf-apPOL, molecular beacon fluorescence, 1.5 h; inhibition, % at 10 µM; 210,000 tested, 0.25% active
# mHTT-CaM PPI inh = inhibitors of human mutant huntingtin-calmodulin interaction. P42858. AlphaScreen His-mHTT/GST-CaM binding, luminescence. inhibition, % at 15 µM. 190,000 tested, 3.6% active;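 further: 0% = both proteins with DMSO and 100% = one protein alone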
# * marks the source's active call; other numbers are inactive results; i = inactive; . = not tested or not shown; + = active, no number; ! = not active in a repeat. No stated cut-off is given here; in the data, active means inhibition above about 50%; inactive means the rest.
SMILES,Pf apPOL inh,mHTT-CaM PPI inh
COc1cc(CN2CCc3c([nH]c4ccccc34)C2)c([N+](=O)[O-])cc1OC,-2.8,66.0*
O=C(Nc1nnc(SCc2cn3ccccc3n2)s1)c1cc(-c2ccco2)on1,12.1,-6.2
O=C(NCc1cccnc1)c1cc(I)ccc1Cl,-2.9,-1.5
COc1ccc(C=C2Oc3cc(C)c(CN4CCN(C)CC4)c(O)c3C2=O)cc1,13.0,79.4*
O=C(Cc1csc(NC(=O)c2ccco2)n1)Nc1ccc(F)c(C(F)(F)F)c1,7.5,58.7*
CC1=NN(C(=O)c2cccc([N+](=O)[O-])c2)C(O)(c2ccc(Cl)cc2)C1 (centres undefined),0.8,59.0*
CC(C)CSc1nsc2nc(=O)c(C=C3C=CC=N3)c(N)n12,-0.8,4.0
CC1=CC(=O)C(C(C)C)=C/C1=N\OC(=O)c1cccs1,6.6,+
CCc1ccc(C(C)NC(=O)c2ccnc3c(NC(C)=O)cccc23)cc1 (centres undefined),3.7,14.9
COc1ccc(C(CCN2CCN(c3ccccc3)CC2)c2c(O)cc(OC)cc2OC)cc1 (centres undefined),-7.2,71.8*
CC(C)(C)c1cc(NC(=O)CSCc2ccccc2)n(CCO)n1,-8.6,-18.7
N#CCC(=O)c1ccc(Cl)cc1,1.2,13.5
COc1ccc(-c2ccc(/C=C3\Sc4ccccc4C3=O)o2)c([N+](=O)[O-])c1,-4.4,51.0*
C=CCNc1nc(N)c(C(C)=O)s1,.,0.0
COCCNC(=O)c1nn(-c2ccccc2OC)c(=O)c2ccccc12,-1.2,-6.0
CN1CCN(Cc2cc([N+](=O)[O-])c(O)c3ncccc23)CC1,2.7,100.0*
CCn1ncc(Br)c1C(=O)Nc1ccc(N(C)C)cc1,-6.8,56.0*
N#CC1=C(N)C(C#N)(C#N)C(c2ccccc2I)C2CCCC=C12 (centres undefined),-3.2,11.0
COc1ccc(CCNS(=O)(=O)c2ccc(C)cc2)cc1OC,-5.1,-6.1
CCOc1ccc(CCNC(=O)Cn2nnc(-c3ccc(OC)cc3)n2)cc1OCC,-4.8,76.0*
O=c1[nH]c2ccccc2nc1C=C(O)c1ccco1,-7.7,-3.6
O=C(/C=C/c1ccc2c(c1)OCO2)Nc1c2c(nn1-c1ccc([N+](=O)[O-])cc1)CSC2,-1.6,37.0
CC1=C(C(=O)Nc2ccc(F)cc2)C(c2ccncc2)C2=C(CC(c3ccccc3)CC2=O)N1 (centres undefined),2.4,1.0
CC(C)(C)[C@H]1CCC(=O)N([C@H](COc2ccccc2)Cc2ccccc2)CC1,8.7,63.7*
CC(C)(C)c1cc(CCC(=O)NNC(=O)c2ccco2)cc(C(C)(C)C)c1O,1.2,6.6
SMILES,Pf apPOL inh,mHTT-CaM PPI inh
Cc1ccc2[nH]cc(CCN3CC(C(=O)Nc4ccccc4Cl)CC3=O)c2c1 (centres undefined),3.2,44.6
CCn1c(CCNC(=O)c2ccc(OC)cc2)nc2c(C)cccc2c1=O,-3.3,27.3
Cc1ccc(-c2csc3ncnc(Nc4ccc(N5CCOCC5)cc4)c23)cc1,-0.3,60.4*
O=C1C(=Cc2c[nH]c3ccccc23)C(=O)c2ccccc21,-0.1,57.0*!
COc1cccc(-c2nc(C3CCN(C(=O)c4ccc(Cl)cc4)CC3)no2)c1,0.9,62.5*
Cc1cc(C)c(OCC(=O)Nc2ccc(-c3nc4ncccc4o3)cc2)c(Br)c1,-0.2,-6.0
C=CCNCCOc1cccc(CC)c1,-0.2,-1.8
O=C(Nc1nc(-c2cc3ccccc3oc2=O)cs1)c1ccc(Br)s1,74.9*,-8.0
COCCc1nc(C2CCCN(Cc3ccc(C)s3)C2)n[nH]1 (centres undefined),-9.5,7.6
CCN1CCN(CCCNS(=O)(=O)c2cc(Br)c(Br)s2)CC1,-0.7,3.0
Cc1ccc(NC(=O)C2CC(=O)N(CCc3c[nH]c4ccc(C)cc34)C2)c(C)c1 (centres undefined),3.2,25.3
Cc1cc(Cl)cc(C)c1OCCCn1ccnc1,4.1,7.9
CCOc1cccc2cc(C(N)=O)c(=Nc3cccc(C(F)(F)F)c3)oc12,-2.0,2.0
Fc1ccc(CN2CCc3nc(Nc4ccc5c(c4)OCCO5)ncc3C2)cc1F,-3.3,52.9*
O=C(CSc1nc2[nH]ncc2c(=O)n1-c1ccc(Cl)cc1)c1ccc(Cl)cc1,0.3,25.0
CCCn1ccc2oc(C)c(C(=O)N3CCN(c4ccccc4F)CC3)c2c1=O,-3.3,17.3
COc1cccc(C2Sc3ccccc3NC3=C2C(=O)c2ccccc23)c1OC (centres undefined),0.4,58.0*
CCOC(=O)Oc1cc2sc(=O)oc2cc1Br,-3.4,30.0
COc1ccc(C(=O)Nc2c3c(nn2C(C)(C)C)CSC3)cc1,-1.6,23.0
Cc1cccc(NC(=O)C2CC(=O)N(CCc3c[nH]c4ccc(Cl)cc34)C2)c1 (centres undefined),-0.7,81.6*
O=c1cc(-c2cccs2)[nH][nH]1,.,-2.7
CC1(C)C(C=C(Cl)Cl)C1C(=O)Nc1ccc(Cl)c(Cl)c1 (centres undefined),-5.8,-21.0
COc1ccc(N=Cc2cc(Cl)cc(I)c2O)cc1OC,7.8,21.0
N#COc1ccc(Oc2ccc(OC#N)cc2)cc1,-29.4,96.8*
COc1ccc(-c2ccc(C#N)c(SCC(=O)N3CCN(C)CC3)n2)cc1,2.0,-5.6
SMILES,Pf apPOL inh,mHTT-CaM PPI inh
CC(=O)C1=C(C)NC(SCC(=O)c2ccc([N+](=O)[O-])cc2)=C(C#N)C1c1ccccc1 (centres undefined),-4.0,59.4*
CSc1nc2c(cnn2-c2ccc(Cl)cc2)c(=O)[nH]1,3.1,1.0
COc1cc(OC)cc(C(=O)NC2CC(O)C(CO)C2)c1 (centres undefined),-8.3,-4.4
O=[N+]([O-])c1ccc(C2CNC(c3ccccc3)O2)cc1 (centres undefined),0.3,-2.0
O=C(c1ccsc1)N1CCN(c2[nH]ncc2-c2ccccc2)CC1,-1.7,62.6*
O=C(Nc1ccccc1NC(=O)c1cc2ccccc2oc1=O)c1ccc(C(F)(F)F)cc1,-1.6,-8.0
CCCc1ccc(C(=O)Nc2ncccc2OCc2ccc(Cl)c(Cl)c2)cc1,5.9,.
COc1ccc2c(c1)CN(Cc1ccc(Cl)cc1)CO2,-9.3,12.0
Cc1cccc(CN2CCN(C3CCN(C(=O)NCc4ccc(F)cc4)CC3)C2=O)c1,-6.5,21.1
Nc1nc(-c2ccc3c(c2)OCO3)cs1,0.8,8.0
CC(C)(C)c1ccc(N2C(=O)CC(c3ccccc3)C2=O)cc1 (centres undefined),1.9,.
Cc1ccc(NC(=O)CN2CCN(C3c4ccccc4-c4ccccc43)CC2)cc1F,0.2,22.0
CC(C)C(=O)Nc1cccc(I)c1,8.0,-1.2
Cn1cc(CC(=O)N2CCC(C(=O)NCC(F)(F)F)CC2)c2ccccc21,-7.5,-6.3
Fc1ccc(C2Nc3c(F)cccc3C3C=CCC32)cc1 (centres undefined),-6.5,57.0*
